Source: PubChem
GLS inh: glutaminase GLS (human) inhibition; O94925; GLS enzymatic activity, qHTS titration; Potency, µM (doses to about 45.5 µM), most hits filed as inhibitors; actives 0.21% (n = 410,000); AID 624170
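Compounds were pin-transferred onto hKGA, after which L-glutamine (1 mM solution) and a detection mix of glutamate oxidase, HRP and Amplex Red were added. Initial and 30 min RT fluorescence reads were collected.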
TrxR1 substrate: rat thioredoxin reductase 1 substrate activity | Potency, µM (highest dose often 114 µM) | O89049 | purified TrxR1 substrate turnover, NADPH consumption readout | actives 0.01% (n = 390,000); note: nearly all actives have a fitted effect of over 50% in size
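Rat TrxR1, dispensed at 90 nM, was prereduced with 400 uM NADPH (final) for 5 min at ~22 deg C, then incubated with compound 15 min before 400 uM selenite. A first-read NADPH fluorescence drop versus no-compound background flagged substrates.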
IDH1 R132H inh: human IDH1 R132H inhibition. Potency, µM (highest dose often 76.6 µM), actives largely listed as inhibitors. actives 0.093% (n = 390,000). O75874. AID 602179. IDH1-R132H enzyme, NADPH consumption, diaphorase/resazurin fluorescence; note: nearly all actives have a fitted effect of over 65% in size
Target sequence (O75874 whole entry R132H, stated change not applied): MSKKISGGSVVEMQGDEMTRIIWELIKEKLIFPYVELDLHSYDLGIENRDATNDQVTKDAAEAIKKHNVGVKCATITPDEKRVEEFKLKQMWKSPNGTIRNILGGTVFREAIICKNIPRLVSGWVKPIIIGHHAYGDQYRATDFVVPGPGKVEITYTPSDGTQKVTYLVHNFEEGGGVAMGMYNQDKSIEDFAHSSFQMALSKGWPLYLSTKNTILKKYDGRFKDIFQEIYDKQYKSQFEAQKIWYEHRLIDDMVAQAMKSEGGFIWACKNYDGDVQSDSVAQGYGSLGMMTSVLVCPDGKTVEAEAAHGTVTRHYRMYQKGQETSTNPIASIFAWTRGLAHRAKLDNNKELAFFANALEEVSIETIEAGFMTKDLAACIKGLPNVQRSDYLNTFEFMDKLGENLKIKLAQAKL
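IDH1-R132H (0.5 ug/mL) preincubated 30 min with compound, then NADPH (0.016 mM) and alpha-KG (2 mM) added; 80 min at RT, pH 7.5. Remaining NADPH coupled via diaphorase/resazurin to fluorescence (540/590 nm); concentration-response curves normalized to no-enzyme control.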
TrxR1 inh: blocks rat thioredoxin reductase 1; O89049; recombinant rTrxR1, NADPH fluorescence consumption, selenite substrate; Potency, µM (titrated, usually from 114 µM), most hits filed as inhibitors; actives 1% (n = 390,000); note: nearly all actives have a fitted effect of over 65% in size
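Rat TrxR1 (90 nM in the dispensed reagent) was pre-reduced with 400 uM NADPH for 5 min at room temperature, then incubated with compound for 15 min. After 400 uM selenite was added, NADPH fluorescence (Ex 340/Em 450 nm) was followed for 8 min.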
Large screens that a line does not name were inactive; ! = not confirmed by another sample. This is a sample that favours compounds with a hit; in the whole collection about 1.2% have one here. Calls come from the whole dose curve; as a rule, active = well fitted curve in the direction sought with a large enough effect; inconclusive = small, poorly fitted or top-dose-only effect, or another doubt; inactive = no such curve, though single readings can be large; an effect the other way counts as inactive or inconclusive.

O=C1CC(NS(=O)(=O)c2ccc([N+](=O)[O-])cc2)CN1c1ccc(Cl)cc1 (stereo not drawn)	TrxR1 inh 50µM
O=C(CSc1oc(-c2ccco2)nc1S(=O)(=O)c1ccc(F)cc1)NCC1CCCO1 (stereo not drawn)	TrxR1 inh 16µM
CCOC(=O)C1=C(COC(=O)/C=C/c2ccc(C)o2)NC(=O)NC1C (stereo not drawn)	TrxR1 inh 50.1µM
Cc1ccc(S(=O)(=O)/N=C2\C=C(NS(=O)(=O)c3ccccc3)C(=O)c3ccccc32)cc1	TrxR1 inh inconclusive
Cn1c(=O)c2[nH]c(-c3ccc(S(=O)(=O)O)cc3)nc2n(C)c1=O	TrxR1 inh 32µM!
Cc1ccc(CNC(=O)c2cc(Sc3ccc(F)cc3F)nc3ccccc23)cc1	none
OCC1(O)OC[C@@H](O)[C@H](O)[C@@H]1O (stereo partly drawn)	none (no result: TrxR1 substrate, IDH1 R132H inh, TrxR1 inh)
O=C(O)c1cocc1C(=O)O	none (no result: TrxR1 substrate, TrxR1 inh)
COc1ccc(N2CC(C(=O)Nc3nnc(SCC(=O)NCc4ccco4)s3)CC2=O)cc1 (stereo not drawn)	TrxR1 inh inconclusive
CN1CCN(c2cc(=O)n(C3CCCCC3)c(=O)[nH]2)CC1	TrxR1 inh 25µM
C/C=C\C=C\C(=O)N1CC2(CC(c3cccc(NC(=O)CC)c3)=NO2)C[C@H]1C(N)=O (stereo partly drawn)	GLS inh inconclusive, TrxR1 inh inconclusive
O=C(/C=C/c1ccc(Br)o1)NCc1ccccc1	TrxR1 inh 4µM
CCCCC1=CC2=C(c3ccco3)C(=O)C(C)(OC(=O)c3ccc(OC)cc3)C(=O)C2=CN1Cc1ccccc1 (stereo not drawn)	TrxR1 inh 45µM
COc1ccc2nc(C(c3ccc(C)cc3)n3c(-c4ccccc4Br)nc4ccccc43)[nH]c2c1 (stereo not drawn)	none (no result: TrxR1 substrate, IDH1 R132H inh, TrxR1 inh)
Cc1cc(=O)[nH]c(N/N=C2/CCCC/C2=C\c2ccccc2)n1	TrxR1 inh 40µM
Nc1ccc(C(=O)N/N=C/c2cn(Cc3ccc(F)cc3)c3ccccc23)cc1	none
O=C(CN1C(=O)/C(=C/c2ccco2)SC1=S)Nc1ccc(O)c(C(=O)O)c1	none
COc1ccc(C(=S)NCS(=O)(=O)c2ccc(C)cc2)cc1	TrxR1 inh 4µM
Cc1ccc2oc(C(=O)N(C)Cc3ccc(C)o3)c(C)c2c1	TrxR1 inh 7.1µM
COc1ccccc1CN(C)C(=O)c1cccc(S(=O)(=O)N2CCCC2)c1	none
CCCc1cc(C(=O)Nc2c(C)nn(Cc3c(Cl)cccc3Cl)c2C)no1	none
CCC(=O)Oc1ccc2c(c1)O/C(=C\c1ccco1)C2=O	TrxR1 inh 79.4µM
Oc1ccc(CN2CCN(Cc3ccccc3)CC2)c2cccnc12	TrxR1 inh 14µM
O=C(CCCN1CCOCC1)c1ccc2c(c1)OCCO2	none
O=C(c1ccccc1)N1N=C(c2ccccc2)CC1c1ccccc1O (stereo not drawn)	none
OC[C@H]1O[C@@H](n2cnc3c(Nc4ccccc4)ncnc32)[C@H](O)[C@H]1O	none (no result: GLS inh, TrxR1 substrate, IDH1 R132H inh)
CCCCCC(=O)N1CC2(CC(c3cccc(NC(=O)[C@@H]4CCC(=O)N4)c3)=NO2)C[C@@H]1C(N)=O (stereo partly drawn)	none
CC1(C)CCCN(C(=O)c2coc(=O)c(Br)c2)C1	GLS inh 10µM, TrxR1 inh inconclusive
O=C(C[n+]1cnn(CC(=O)c2ccc(Cl)cc2Cl)c1)c1ccc([N+](=O)[O-])cc1	TrxR1 inh 50.1µM
CCc1ccc(S(=O)(=O)c2cn(C)c3cc(N4CCCCC4C)c(F)cc3c2=O)cc1 (stereo not drawn)	none
CCN(CC)c1ccc(CNCCCSc2nnnn2C)cc1	none
C/C=C/C=C\C(=O)Nc1cccc(C2=NOC3(C2)C[C@H](C(N)=O)N(C(=O)/C=C/C)C3)c1 (stereo partly drawn)	TrxR1 inh 14µM
CC(C)C[C@H](NC(=O)[C@@H]1Cc2c([nH]c3ccccc23)C2c3ccccc3C(=O)N21)C(=O)N1CCC[C@@H]1C(=O)O (stereo partly drawn)	GLS inh 13µM
CC(=O)Nc1ccccc1OCc1cc(=O)n2c3c(sc2n1)CCCC3	none
CCOC(=O)c1c(NC(C)=O)sc2c(OCCN(CC)CC)c(Br)ccc12	none
Cc1ccc(C(=O)NCc2ccco2)cc1S(=O)(=O)Nc1cccc(C)c1C	TrxR1 inh 79µM
Cc1cc(-c2csc(N)n2)c(C)n1Cc1ccco1	TrxR1 inh 16µM
CCOC(=O)c1sc(S(C)=O)c2c1CCc1conc1-2 (stereo not drawn)	TrxR1 inh 32µM
Cc1c(C(=O)O)cccc1-c1ccc(/C=C2/NC(=O)N(c3ccccc3)C2=O)o1	none
Cc1ccc(CNC(=O)CSc2c3c(nc4cc(Cl)ccc24)CCCC3)o1	TrxR1 inh 14µM
Cn1nnnc1SCC1=C(C(=O)O)N2C(=O)[C@@H](NC(=O)[C@H](OC=O)c3ccccc3)[C@H]2SC1	GLS inh 22.4µM (no result: TrxR1 substrate, IDH1 R132H inh, TrxR1 inh)
c1ccc(OCCNc2ccn3nc(-c4cccs4)cc3n2)cc1	none (no result: TrxR1 substrate, IDH1 R132H inh, TrxR1 inh)
O=[N+]([O-])c1cc(Br)c(Nc2ccccc2)c([N+](=O)[O-])c1	TrxR1 inh 11µM
Cc1cc(C)cc(OCC(=O)Nc2cccc3cccnc23)c1	none
O=C1/C(=C/c2ccc(O)c(O)c2)Oc2cc(O)ccc21	GLS inh 8.91µM
Cc1ccc(C)c(NC(=O)CSc2nnc(CNC(=O)c3ccccc3)n2-c2ccccc2)c1	none
Cc1ccc(CN(C)C(=O)c2cc(Br)c(Br)s2)o1	TrxR1 inh 50µM
COc1ccc(C(=O)Nc2nnc(S(=O)(=O)N3CCN(c4ccc(C)cc4)CC3)s2)cc1	none
CCCCC1=CC2=C(c3ccco3)C(=O)C(C)(OC(=O)c3ccc(OC)cc3)C(=O)C2=CN1CCOC (stereo not drawn)	TrxR1 inh inconclusive
CC(C)CNC(=O)C1Nc2ccccc2C2C=CCC12 (stereo not drawn)	TrxR1 inh 10µM
Cc1cccc(NS(=O)(=O)c2ccc3c(c2)[C@H]2C=CC[C@H]2[C@@H](c2ccc(F)cc2)N3)c1	none
COc1ccc(NC(=O)c2c(NCc3sccc3C)sc3c2CCCCC3)c(OC)c1	TrxR1 inh 18µM
Cc1cc([N+](=O)[O-])nn1CC(=O)c1ccccc1	none
O=C(/C=C/c1ccc(Br)o1)Nc1nccs1	TrxR1 inh 28µM
Cc1ccc2nc(-c3ccc(O)c(O)c3)cn2c1	GLS inh 20µM
O=C1CSC(=S)N1/N=C/c1cccnc1	TrxR1 inh inconclusive
O=C(CCl)Nc1cc(SCC(O)CO)cc([N+](=O)[O-])c1 (stereo not drawn)	TrxR1 inh 5.6µM
COc1cc2sc3cc(NCCCN4CCOCC4)ccc3c(=O)c2cc1OC	none
COc1ccc(C2(CNC(=O)/C=C\c3ccco3)CCCC2)cc1OC	TrxR1 inh 10µM
C=C(C)C(=O)Nc1cccc(C2=NOC3(C2)C[C@@H](C(N)=O)N(C(=O)CCCCC)C3)c1 (stereo partly drawn)	GLS inh 10µM
CC1N=C2c3ccccc3N=C(SCC(=O)NCc3ccc(Cl)cc3)N2C1=O (stereo not drawn)	none
COc1ccc(C(=S)Nc2ccc(C)cc2)cc1	none
CC1(c2nc3ccccc3[nH]2)c2ccccc2C(=O)N1C1CC1 (stereo not drawn)	none (no result: TrxR1 substrate, IDH1 R132H inh, TrxR1 inh)
CNc1cc(C)c(C#N)c2nc3ccccc3n12	none
